# Gli-Sufu antag: Gli-Sufu pathway antagonists, primary screen, luciferase luminescence, Sufu-KO-LIGHT cells, uHTS; Sufu-KO-LIGHT fibroblasts, Gli luciferase reporter luminescence; inhibition, % at 5 µM; actives 0.74% (n = 340,000);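 active = inhibition above about 55%, limit read from the data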;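 note: 0% = DMSO-treated cells and 100% = wells with medium but no cells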
# H9c2 TAG inh: inhibitors of triacylglycerol accumulation, primary screen, cell-based, uHTS, fluorescence, H9c2. H9c2 cells, Nile Red lipid (TAG) fluorescence; cells loaded with 200 µM oleic acid. inhibition, % at 12.5 µM. actives 0.66% (n = 230,000);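 active = pattern-corrected inhibition of lipid staining of at least 50% with the nuclear-stain viability signal not falling by more than 50%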;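 note: 0% = DMSO wells and 100% = triacsin C control wells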
# aSyn 5UTR inh: MLPCN primary screen, SNCA 5' untranslated region; alpha-synuclein 5'UTR reporter, inhibitor activity; inhibition, % (tested at 7.5 µM); actives 0.82% (n = 300,000); in the data active = inhibition above about 60%;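 note: H4 neuroglioblastoma cells stably carrying SNCA 5'UTR luciferase fusion; 0% = DMSO wells and 100% = positive control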
# 697 NFkB inh: inhibitors of PMA/ionomycin-induced NF-kB reporter, 697 cells, primary screen, B-cell NF-kB inhibitor project, cell-based, luminescence, uHTS; actives 0.33% (n = 330,000); AID 435022, 2010; 697 B-cell NF-kB luciferase reporter, 16 h; inhibition, % at 4 µM; in the data active = inhibition above about 35%
# Shn3 inh set2: reduction of Shn3 3'UTR firefly luciferase signal, primary screen, Schnurri-3 inhibitor project, cell-based, Clone20 osteoblasts, set 2 | actives 0.52% (n = 360,000) | Clone20 osteoblast Shn3 3'UTR firefly luciferase, 24 h | AID 588674, 2011 | inhibition, % at 12.5 µM;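 active = mean inhibition of at least 75% with every replicate also reaching 75%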;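 note: 0% = median of neutral control wells and 100% = pilot-screen positive control compound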
# Jurkat NFkB inh: inhibitors of induced NF-kB luciferase reporter, primary screen, TCR NF-kB activation inhibitor project, cell-based, luminescence, uHTS; Jurkat, PMA/ionomycin-induced NF-kB luciferase reporter; inhibition, % at 4 µM; actives 0.53% (n = 330,000); AID 435003, 2010; in the data active = inhibition above about 50%
# 697 NFkB conf: PMA/ionomycin-induced NF-kB reporter inhibitors, 697 retest, confirmation, B-cell NF-kB inhibitor project, cell-based, luminescence, single concentration. shares compounds with 697 NFkB inh. 697 B-cell NF-kB luciferase, 16 h. inhibition, % at 4 µM. actives 35% (n = 2,000); in the data active = inhibition mostly above about 28%, no sharp cut-off; inactive = mostly below about 22%
# An asterisk follows results filed as active; i = inactive; x = not tested or not shown. Shown are actives, neighbours in structure and some others; about 2.3% of the full set was active somewhere.
SMILES,Gli-Sufu antag,H9c2 TAG inh,aSyn 5UTR inh,697 NFkB inh,Shn3 inh set2,Jurkat NFkB inh,697 NFkB conf
COc1ccc(Nc2nccc(-c3cccc(N)c3)n2)cc1,-130,x,-16,-273,-174,-117,-177
N=c1n(Cc2ccccc2)c2ccccc2n1Cc1ccccc1,46,x,5,-47,69,-13,x
Cc1[nH][nH]c(=O)c1C(c1c(C)[nH][nH]c1=O)c1cn(Cc2ccc(F)cc2)c2ccccc12,3,x,x,x,-2,x,x
O=C(COc1ccc([N+](=O)[O-])cc1)NCc1ccncc1,-8,x,-37,14,-6,-10,x
COc1ccc(/C=C/c2ccccc2)cc1[C@H]1[C@H]2C=CC[C@@H](C)[C@@H]2C(=O)N1Cc1ccccc1,13,-3,19,65*,36,20,32*
COC(=O)c1ccccc1-c1c2ccc(=N)cc-2oc2cc(N)ccc12,40,i,x,35,-9,35,22
CC1(C(=O)NC2CCCCCCC2)CCC(=O)N1Cc1ccco1 (stereo not drawn),0,x,13,3,-10,12,x
O=C(Oc1ccnc2cc(Cl)ccc12)N1CCCCCC1,-23,-12,-10,38*,7,15,14
CC1CCN(C(=O)c2cc3nc(-c4ccccc4)cc(-c4ccccc4)n3n2)CC1,12,x,43,35*,20,15,15
CN1c2ccccc2C(C)(C)C12CC(c1ccc(S(=O)(=O)N3CCCCC3)cc1)=NO2 (stereo not drawn),18,x,-16,i,5,-54,i
COCCCn1c(=O)c2sccc2n2c(CCCC(=O)N(C)Cc3ccco3)nnc12,25,x,9,34,0,25,x
CC1=CC(C)(C)Nc2ccc(OC(=O)C(Cc3ccccc3)N3C(=O)c4ccccc4C3=O)cc21 (stereo not drawn),9,-43,26,66*,30,-5,50*
Cc1cc(C)n(Cc2ccc(C(=O)O)cc2)n1,0,x,-3,16,-17,10,x
Cc1ccc(C)c(OCc2ccc(C(=O)NN)o2)c1,8,-6,16,46*,8,-6,32*
CCC(c1c(C)n(C)n(-c2ccccc2)c1=O)c1c(C)n(C)n(-c2ccccc2)c1=O,1,7,-5,18,5,8,x
O=C(NCc1ccco1)C1CC(c2c(Cl)cccc2Cl)=NO1 (stereo not drawn),-2,2,29,1,-6,10,x
CC(NC(=O)COC(=O)c1ccco1)c1ccccc1 (stereo not drawn),-1,1,0,17,-8,-3,x
CC(C)(C)c1ccc(-c2noc(CCC(=O)NCc3ccco3)n2)cc1,70*,1,77*,96*,19,-48,94*
CCN(CC(=O)Nc1cc(OC)ccc1OC)Cc1nc2ccccc2c(=O)[nH]1,8,17,35,4,18,1,x
CN(Cc1ccccc1)CC(O)COc1ccc(CNCCc2cccnc2)cc1 (stereo not drawn),4,7,-10,8,-16,-4,x
CC(C)Cn1c(SCC(=O)NC2CC2)nc2ccc(Cl)cc2c1=O,x,-7,x,x,17,x,x
CCc1ccc(-c2nc(CSCC(=O)NC3CC3)c(C)o2)cc1,80*,x,71*,97*,13,-8,93*
O=C(O)CCCCCn1c(SCc2cc(=O)n3ccccc3n2)nc2ccsc2c1=O,-6,x,-34,36*,-8,7,23
CC(=O)c1csc(COc2ccc(Cl)cc2)n1,-72,13,-31,-371,-65,-110,-210
Nc1c(C(=O)CSc2nc3ccccc3o2)c(=O)[nH]c(=O)n1C1CC1,-15,12,x,-323,-23,-40,-334
SMILES,Gli-Sufu antag,H9c2 TAG inh,aSyn 5UTR inh,697 NFkB inh,Shn3 inh set2,Jurkat NFkB inh,697 NFkB conf
COc1ccc(NC(=O)CN(C)C(=O)C2(c3ccccc3)CCCC2)cc1,31,3,x,71*,37,12,72*
O=C(Nc1ccccc1Br)C1CCCN1S(=O)(=O)c1cccc2nsnc12 (stereo not drawn),0,x,11,-11,15,6,x
COC(=O)c1nccnc1C(=O)Nc1ccccc1N1CCOCC1,-4,-6,-19,1,9,-11,x
Cc1ccc(-c2nn3c(C)nnc3c3ccccc23)cc1S(=O)(=O)NCCN1CCOCC1,16,x,12,53*,1,-6,30*
O=C(Oc1ccccc1N1C(=O)C2CCCCC2C1=O)c1ccc(Cl)cc1 (stereo not drawn),1,-6,-34,1,-15,3,x
O=c1[nH]c(/C=C/c2ccc(Br)cc2)nc2ccccc12,16,x,-169,-157,-112,-123,x
CCNS(=O)(=O)c1ccc(CCC(=O)Nc2cc(Cl)ccc2Oc2ccccc2)cc1,5,x,9,-16,58,3,x
Cc1ccc(C(=O)c2c3ccc(C(F)(F)F)cc3[n+]([O-])n2CCCN)cc1,10,28,-12,-22,6,25,x
Cc1ccc(NC(=O)c2ccc(-c3nn(C)c(=O)c4ccccc34)cc2)cc1,39,x,1,42*,21,21,14
Nc1ccc(C(=O)OCc2nc3ccccc3s2)cc1,-39,-54,-34,13,-35,-3,x
O=C(NNC(=O)C12CC3CC(CC(Br)(C3)C1)C2)c1ccccc1F,12,-25,x,44*,-5,3,43*
CC1=NN(C(N)=S)C(=O)C1N=Nc1ccc(Br)cc1 (stereo not drawn),-49,-9,-115,-314,-82,-93,-7
COc1ccc2cc3cc(C(=O)N4CCCCCC4)oc3nc2c1,-18,x,14,-266,2,-136,-244
O=S(=O)(c1cccs1)n1nnc2ccccc21,2,x,-4,21,-6,0,x
CCOC(=O)N1CCC(NC(=O)c2cc(S(=O)(=O)N3CCC4(CC3)OCCO4)ccc2F)CC1,3,x,-9,21,20,16,x
Cn1cc(SCC(=O)NCc2ccc(F)cc2)c2ccccc21,2,1,11,40*,5,-9,-8
O=C(Cc1cccc2ccccc12)Nc1ccc(-c2cc3ccccc3oc2=O)cc1,5,43,65*,72*,39,9,50*
Brc1cc2[nH]cnc2c2ccccc12,22,x,-43,39*,0,-1,26
COCCn1c(C)c(C)c2c(NCCc3ccccc3)ncnc21,25,x,34,-281,7,-77,-29
Cc1ccc(C(=O)CCNc2ccccc2)o1,-10,-3,-42,-47,-30,-47,x
Cc1sc2ncnc(N3CCC(C(=O)Nc4nc(-c5ccc(F)cc5)cs4)CC3)c2c1C,6,26,35,-282,20,8,-45
NNC(=O)c1cccc(COc2ccc3c(c2)CCC3)c1,-109,11,71*,56*,21,9,-30
